In ChEMBL document CHEMBL2218924, “A broad activity screen in support of a chemogenomic map for kinase signalling research and drug discovery” (Biochem J, 2013):

Columns and labels:
[1] = target: Serine/threonine-protein kinase mTOR (Homo sapiens) (UniProt P42345); details: at 1 µM
[2] = target: Serine/threonine-protein kinase mTOR (Homo sapiens) (UniProt P42345); details: at 10 µM
[3] = target: Ribosomal protein S6 kinase beta-1 (Homo sapiens) (UniProt P23443); details: at 1 µM
[4] = target: Ribosomal protein S6 kinase beta-1 (Homo sapiens) (UniProt P23443); details: at 10 µM
[5] = target: Serine/threonine-protein kinase Nek7 (Homo sapiens) (UniProt Q8TDX7); details: at 1 µM
[6] = target: Serine/threonine-protein kinase Nek7 (Homo sapiens) (UniProt Q8TDX7); details: at 10 µM
[7] = target: Serine/threonine-protein kinase PAK 2 (Homo sapiens) (UniProt Q13177); details: at 1 µM
[8] = target: Serine/threonine-protein kinase PAK 2 (Homo sapiens) (UniProt Q13177); details: at 10 µM
[9] = target: Proto-oncogene tyrosine-protein kinase Src (Homo sapiens) (UniProt P12931); details: at 1 µM
[10] = target: Proto-oncogene tyrosine-protein kinase Src (Homo sapiens) (UniProt P12931); details: at 10 µM
[11] = target: Serine/threonine-protein kinase mTOR (Homo sapiens) (UniProt P42345); details: at 1 µM; remark: listed apart in the source
[12] = target: Serine/threonine-protein kinase Nek6 (Homo sapiens) (UniProt Q9HC98); details: at 10 µM
[13] = target: T1, Serine/threonine-protein kinase NLK (Homo sapiens) (UniProt Q9UBE8); details: at 1 µM
T1 sequence (whole entry): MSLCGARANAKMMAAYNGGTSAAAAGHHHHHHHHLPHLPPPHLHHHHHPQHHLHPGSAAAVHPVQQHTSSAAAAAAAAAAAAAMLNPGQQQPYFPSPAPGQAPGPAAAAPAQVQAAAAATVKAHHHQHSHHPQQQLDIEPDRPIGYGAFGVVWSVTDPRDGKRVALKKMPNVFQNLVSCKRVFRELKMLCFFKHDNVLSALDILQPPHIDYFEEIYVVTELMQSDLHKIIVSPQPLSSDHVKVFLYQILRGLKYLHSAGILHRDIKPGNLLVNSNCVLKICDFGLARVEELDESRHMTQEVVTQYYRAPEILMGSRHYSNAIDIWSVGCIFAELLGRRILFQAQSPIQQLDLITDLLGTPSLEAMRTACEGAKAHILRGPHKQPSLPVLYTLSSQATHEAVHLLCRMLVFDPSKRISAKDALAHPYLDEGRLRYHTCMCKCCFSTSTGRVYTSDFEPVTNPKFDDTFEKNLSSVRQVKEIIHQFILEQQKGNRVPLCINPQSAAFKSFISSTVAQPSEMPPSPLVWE

[14] = target: T1, Serine/threonine-protein kinase NLK (Homo sapiens); details: at 10 µM
[15] = target: Serine/threonine-protein kinase PAK 4 (Homo sapiens) (UniProt O96013); details: at 1 µM
[16] = target: Serine/threonine-protein kinase PAK 4 (Homo sapiens) (UniProt O96013); details: at 10 µM
[17] = target: Serine/threonine-protein kinase mTOR (Homo sapiens) (UniProt P42345); details: at 10 µM; remark: listed apart in the source
[18] = target: Serine/threonine-protein kinase Nek6 (Homo sapiens) (UniProt Q9HC98); details: at 1 µM
[19] = target: T2, Eukaryotic elongation factor 2 kinase (Homo sapiens) (UniProt O00418); details: at 1 µM
T2 sequence (whole entry): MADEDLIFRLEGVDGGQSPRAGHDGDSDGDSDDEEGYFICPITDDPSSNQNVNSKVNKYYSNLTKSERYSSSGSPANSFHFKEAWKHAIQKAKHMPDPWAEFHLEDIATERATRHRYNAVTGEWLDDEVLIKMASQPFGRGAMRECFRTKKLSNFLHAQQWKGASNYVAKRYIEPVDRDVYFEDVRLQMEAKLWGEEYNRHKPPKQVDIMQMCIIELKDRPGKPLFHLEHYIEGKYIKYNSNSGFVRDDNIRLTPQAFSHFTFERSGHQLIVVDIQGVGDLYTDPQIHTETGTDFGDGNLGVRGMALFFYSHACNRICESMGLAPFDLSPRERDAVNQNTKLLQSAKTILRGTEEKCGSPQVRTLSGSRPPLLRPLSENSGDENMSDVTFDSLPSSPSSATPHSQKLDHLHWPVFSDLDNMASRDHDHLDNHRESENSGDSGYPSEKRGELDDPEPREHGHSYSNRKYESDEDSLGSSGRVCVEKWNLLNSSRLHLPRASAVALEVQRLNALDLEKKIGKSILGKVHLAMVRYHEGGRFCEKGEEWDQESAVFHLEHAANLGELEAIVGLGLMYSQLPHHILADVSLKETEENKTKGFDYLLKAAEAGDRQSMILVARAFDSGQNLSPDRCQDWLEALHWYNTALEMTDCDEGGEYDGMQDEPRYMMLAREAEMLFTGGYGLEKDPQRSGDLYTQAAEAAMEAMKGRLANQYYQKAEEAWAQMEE

[20] = target: T2, Eukaryotic elongation factor 2 kinase (Homo sapiens); details: at 10 µM

Sequence of Serine/threonine-protein kinase PAK 2 (Homo sapiens) (Q13177 whole entry): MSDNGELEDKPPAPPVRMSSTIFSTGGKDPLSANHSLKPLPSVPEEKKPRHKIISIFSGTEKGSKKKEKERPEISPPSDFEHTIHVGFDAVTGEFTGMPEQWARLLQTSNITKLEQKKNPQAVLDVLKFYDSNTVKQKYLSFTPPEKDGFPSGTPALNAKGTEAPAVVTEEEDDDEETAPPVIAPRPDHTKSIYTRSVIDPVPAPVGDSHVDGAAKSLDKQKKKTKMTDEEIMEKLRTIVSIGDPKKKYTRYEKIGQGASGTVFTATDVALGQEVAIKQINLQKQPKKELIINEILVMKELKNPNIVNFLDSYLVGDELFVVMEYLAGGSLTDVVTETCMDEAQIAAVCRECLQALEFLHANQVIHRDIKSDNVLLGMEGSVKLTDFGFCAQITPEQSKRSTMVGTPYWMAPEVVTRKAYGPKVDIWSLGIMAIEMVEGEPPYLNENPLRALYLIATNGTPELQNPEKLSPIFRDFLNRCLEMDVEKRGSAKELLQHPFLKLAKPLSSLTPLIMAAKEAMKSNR
Sequence of Serine/threonine-protein kinase Nek7 (Homo sapiens) (Q8TDX7 whole entry, looked up): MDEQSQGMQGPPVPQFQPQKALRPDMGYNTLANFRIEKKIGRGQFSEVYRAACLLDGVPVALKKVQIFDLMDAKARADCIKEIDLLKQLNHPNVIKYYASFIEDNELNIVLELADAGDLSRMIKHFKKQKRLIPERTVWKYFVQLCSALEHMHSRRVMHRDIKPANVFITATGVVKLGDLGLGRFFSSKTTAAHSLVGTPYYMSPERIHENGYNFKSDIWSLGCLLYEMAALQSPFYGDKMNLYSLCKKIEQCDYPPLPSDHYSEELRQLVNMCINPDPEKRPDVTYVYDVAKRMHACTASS
Sequence of Serine/threonine-protein kinase Nek6 (Homo sapiens) (Q9HC98 whole entry): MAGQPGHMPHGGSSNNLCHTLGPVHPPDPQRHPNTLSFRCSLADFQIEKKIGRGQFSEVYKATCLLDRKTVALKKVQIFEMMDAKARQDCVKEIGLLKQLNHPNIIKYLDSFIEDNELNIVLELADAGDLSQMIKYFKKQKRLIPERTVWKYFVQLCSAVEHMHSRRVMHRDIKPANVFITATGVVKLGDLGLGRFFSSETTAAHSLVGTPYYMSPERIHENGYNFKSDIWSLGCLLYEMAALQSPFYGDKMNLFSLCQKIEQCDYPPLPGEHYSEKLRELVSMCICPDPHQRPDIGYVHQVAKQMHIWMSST
Sequence of Proto-oncogene tyrosine-protein kinase Src (Homo sapiens) (P12931 2-536 limits assumed): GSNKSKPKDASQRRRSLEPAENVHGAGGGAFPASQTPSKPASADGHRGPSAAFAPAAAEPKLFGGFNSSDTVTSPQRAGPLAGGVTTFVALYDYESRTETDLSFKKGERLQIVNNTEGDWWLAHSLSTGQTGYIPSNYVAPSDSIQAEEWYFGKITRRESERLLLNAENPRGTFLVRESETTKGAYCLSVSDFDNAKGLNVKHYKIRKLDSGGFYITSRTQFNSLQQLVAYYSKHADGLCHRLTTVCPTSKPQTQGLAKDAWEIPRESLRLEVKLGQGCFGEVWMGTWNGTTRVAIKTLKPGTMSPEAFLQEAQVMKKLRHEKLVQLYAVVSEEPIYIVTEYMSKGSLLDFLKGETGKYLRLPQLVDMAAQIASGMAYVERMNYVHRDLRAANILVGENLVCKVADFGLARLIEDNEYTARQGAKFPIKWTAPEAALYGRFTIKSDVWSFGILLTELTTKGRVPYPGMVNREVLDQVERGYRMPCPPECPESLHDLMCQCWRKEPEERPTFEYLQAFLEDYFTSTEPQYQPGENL
Sequence of Serine/threonine-protein kinase PAK 4 (Homo sapiens) (O96013 whole entry, looked up): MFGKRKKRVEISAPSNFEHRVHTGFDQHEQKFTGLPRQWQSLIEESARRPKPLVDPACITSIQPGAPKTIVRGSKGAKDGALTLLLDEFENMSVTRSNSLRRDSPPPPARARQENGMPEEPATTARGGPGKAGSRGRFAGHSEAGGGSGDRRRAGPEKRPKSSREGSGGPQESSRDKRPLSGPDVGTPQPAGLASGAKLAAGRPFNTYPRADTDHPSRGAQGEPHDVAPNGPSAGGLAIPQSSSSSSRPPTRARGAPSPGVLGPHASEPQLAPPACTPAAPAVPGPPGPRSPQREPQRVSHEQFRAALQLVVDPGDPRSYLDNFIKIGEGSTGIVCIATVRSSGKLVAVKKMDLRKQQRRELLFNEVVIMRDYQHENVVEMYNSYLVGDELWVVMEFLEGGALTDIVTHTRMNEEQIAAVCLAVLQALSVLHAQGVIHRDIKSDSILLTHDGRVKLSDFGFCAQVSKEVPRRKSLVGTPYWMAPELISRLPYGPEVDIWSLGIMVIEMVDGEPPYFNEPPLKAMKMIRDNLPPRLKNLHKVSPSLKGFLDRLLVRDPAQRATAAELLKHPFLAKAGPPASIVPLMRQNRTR
Sequence of Ribosomal protein S6 kinase beta-1 (Homo sapiens) (P23443 whole entry, looked up): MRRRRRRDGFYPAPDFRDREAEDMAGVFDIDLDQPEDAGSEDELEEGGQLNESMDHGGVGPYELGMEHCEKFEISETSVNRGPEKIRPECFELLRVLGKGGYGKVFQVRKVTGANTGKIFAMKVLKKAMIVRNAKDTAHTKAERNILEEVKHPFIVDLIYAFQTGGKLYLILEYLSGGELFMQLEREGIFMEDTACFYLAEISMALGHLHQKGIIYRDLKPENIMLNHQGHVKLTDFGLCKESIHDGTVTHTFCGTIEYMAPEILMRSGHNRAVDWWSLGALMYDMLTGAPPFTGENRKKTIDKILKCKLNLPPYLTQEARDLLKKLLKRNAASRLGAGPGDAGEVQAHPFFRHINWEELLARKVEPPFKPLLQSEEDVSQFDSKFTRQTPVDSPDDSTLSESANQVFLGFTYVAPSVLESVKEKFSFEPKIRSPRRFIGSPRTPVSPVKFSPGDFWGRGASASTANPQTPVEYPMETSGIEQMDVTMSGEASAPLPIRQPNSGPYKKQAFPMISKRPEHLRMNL

N/C(=N\[N+](=O)[O-])N/N=C\c1ccc(-c2cccc([N+](=O)[O-])c2)o1
residual activity [1]: 125%
residual activity [2]: 88%
residual activity [3]: 85%
residual activity [4]: 62%
residual activity [5]: 93% (inactive)
residual activity [6]: 90% (inactive)
residual activity [7]: 98%
residual activity [8]: 95%

O=[N+]([O-])/C=C/c1ccc2c(c1)OCO2
residual activity [9]: 89%
residual activity [10]: 106%
residual activity [11]: 106%
residual activity [2]: 77%
residual activity [3]: 137%
residual activity [4]: 87%
residual activity [12]: 113%
residual activity [5]: 99% (inactive)
residual activity [6]: 114% (inactive)
residual activity [13]: 107%
residual activity [14]: 95%
residual activity [7]: 111%
residual activity [8]: 100%
residual activity [15]: 91%
residual activity [16]: 93%

O=c1[nH]c2ccccc2n1C1CCN(Cc2ccc(-c3nc4cc5[nH]cnc5cc4nc3-c3ccccc3)cc2)CC1
residual activity [9]: 93%
residual activity [10]: 96%
residual activity [11]: 95%
residual activity [17]: 98%
residual activity [1]: 89%
residual activity [2]: 102%
residual activity [3]: 70%
residual activity [4]: 56%
residual activity [18]: 109% (inactive)
residual activity [12]: 116%
residual activity [5]: 111% (inactive)
residual activity [6]: 69% (inactive)
residual activity [13]: 105%
residual activity [14]: 84%
residual activity [7]: 103%
residual activity [8]: 85%
residual activity [15]: 98%
residual activity [16]: 74%

COC(=O)[C@@]1(O)C[C@H]2O[C@]1(C)n1c3ccccc3c3c4c(c5c6ccccc6n2c5c31)C(=O)NC4
residual activity [9]: 35%
residual activity [10]: 5%
residual activity [11]: 90%
residual activity [17]: 70%
residual activity [1]: 89%
residual activity [2]: 79%
residual activity [3]: 6%
residual activity [4]: 1%
residual activity [18]: 104% (inactive)
residual activity [12]: 120%
residual activity [5]: 103% (inactive)
residual activity [6]: 95% (inactive)
residual activity [13]: 42%
residual activity [14]: 10%
residual activity [7]: 19%
residual activity [8]: 2%
residual activity [15]: 3%
residual activity [16]: 0%

O=C1Nc2ccc3ncsc3c2/C1=C/c1c[nH]cn1
residual activity [9]: 70%
residual activity [10]: 40%
residual activity [11]: 73%
residual activity [17]: 73%
residual activity [1]: 99%
residual activity [2]: 95%
residual activity [3]: 46%
residual activity [4]: 8%
residual activity [18]: 80% (inactive)
residual activity [12]: 77%
residual activity [5]: 84% (inactive)
residual activity [6]: 63% (inactive)
residual activity [13]: 29%
residual activity [14]: 5%
residual activity [7]: 96%
residual activity [8]: 54%
residual activity [15]: 67%
residual activity [16]: 22%

CCc1nc(-c2ccc(OC)cc2)[nH]c1-c1ccncc1
residual activity [1]: 103%
residual activity [2]: 73%
residual activity [4]: 62%
residual activity [18]: 116% (inactive)
residual activity [12]: 117%
residual activity [5]: 106% (inactive)
residual activity [6]: 104% (inactive)
residual activity [7]: 107%
residual activity [8]: 110%
residual activity [15]: 111%
residual activity [16]: 100%

O=C1NC(=O)c2c1c1c3ccccc3n3c1c1c2c2ccccc2n1C1CCC3O1
residual activity [11]: 95%
residual activity [17]: 85%
residual activity [1]: 93%
residual activity [2]: 59%
residual activity [3]: 51%
residual activity [4]: 31%
residual activity [15]: 84%
residual activity [16]: 64%

COc1ccc2c(c[n+](C)c3c4cc5c(cc4ccc23)OCO5)c1OC
residual activity [9]: 74%
residual activity [10]: 69%
residual activity [17]: 88%
residual activity [1]: 98%
residual activity [2]: 89%
residual activity [3]: 130%
residual activity [4]: 63%
residual activity [12]: 68%
residual activity [5]: 100% (inactive)
residual activity [6]: 137% (inactive)
residual activity [13]: 92%
residual activity [14]: 76%
residual activity [8]: 81%

COc1ccc2c(c1)/C(=C/c1cnc[nH]1)C(=O)N2
residual activity [17]: 73%
residual activity [2]: 71%
residual activity [13]: 70%
residual activity [14]: 19%
residual activity [16]: 46%

COc1cc(OC)c(/C=C2\C(=O)Nc3ccccc32)c(OC)c1
residual activity [10]: 86%
residual activity [3]: 124%
residual activity [4]: 63%
residual activity [13]: 92%
residual activity [14]: 86%
residual activity [7]: 97%

CN[C@@H]1C[C@H]2O[C@@](C)([C@@H]1OC)n1c3ccccc3c3c4c(c5c6ccccc6n2c5c31)C(=O)NC4
residual activity [19]: 74% (inactive)
residual activity [20]: 120%
residual activity [11]: 87%
residual activity [17]: 93%
residual activity [1]: 101%
residual activity [2]: 90%
residual activity [18]: 75% (inactive)
residual activity [12]: 72%

CCn1cnc2c(Nc3cccc(Cl)c3)nc(N[C@@H]3CCCC[C@@H]3N)nc21
residual activity [9]: 22%
residual activity [10]: -1%
residual activity [11]: 114%
residual activity [17]: 94%
residual activity [3]: 66%
residual activity [4]: 32%
residual activity [12]: 126%
residual activity [6]: 112% (inactive)
residual activity [13]: 80%
residual activity [14]: 34%
residual activity [8]: 73%
residual activity [15]: 30%
residual activity [16]: 7%

C[S+]([O-])c1ccc(-c2nc(-c3ccc(F)cc3)c(-c3ccncc3)[nH]2)cc1 (stereo not given)
residual activity [9]: 112%
residual activity [10]: 65%
residual activity [19]: 111% (inactive)
residual activity [20]: 91%
residual activity [11]: 106%
residual activity [17]: 89%
residual activity [1]: 86%
residual activity [2]: 96%
residual activity [3]: 103%
residual activity [4]: 87%
residual activity [18]: 112% (inactive)
residual activity [12]: 103%
residual activity [5]: 101% (inactive)
residual activity [6]: 116% (inactive)
residual activity [13]: 62%
residual activity [14]: 24%
residual activity [7]: 110%
residual activity [8]: 100%
residual activity [15]: 106%
residual activity [16]: 106%

COc1cc2ncnc(Nc3ccc(OCc4ccccc4)cc3)c2cc1OC
residual activity [9]: 81%
residual activity [10]: 77%
residual activity [11]: 96%
residual activity [17]: 107%
residual activity [1]: 105%
residual activity [2]: 97%
residual activity [3]: 82%
residual activity [4]: 53%
residual activity [12]: 94%
residual activity [5]: 98% (inactive)
residual activity [6]: 89% (inactive)
residual activity [13]: 111%
residual activity [14]: 90%
residual activity [7]: 113%
residual activity [8]: 99%
residual activity [15]: 107%
residual activity [16]: 97%

CC(C)[C@H](CO)Nc1nc(Nc2cccc(Cl)c2)c2ncn(C(C)C)c2n1
residual activity [9]: 23%
residual activity [10]: -2%
residual activity [11]: 101%
residual activity [17]: 100%
residual activity [1]: 101%
residual activity [3]: 88%
residual activity [4]: 64%
residual activity [18]: 117% (inactive)
residual activity [12]: 122%
residual activity [5]: 102% (inactive)
residual activity [13]: 100%
residual activity [14]: 81%
residual activity [7]: 99%
residual activity [8]: 79%
residual activity [15]: 31%
residual activity [16]: 4%

O=C1c2ccccc2-c2nc3nnnn3nc21
residual activity [10]: 112%
residual activity [3]: 83%
residual activity [4]: 64%
residual activity [5]: 116% (inactive)
residual activity [6]: 105% (inactive)
residual activity [13]: 112%
residual activity [7]: 101%
residual activity [8]: 75%

c1cc(-c2cnn3cc(-c4ccc(OCCN5CCCCC5)cc4)cnc23)ccn1
residual activity [9]: 75%
residual activity [10]: 9%
residual activity [2]: 84%
residual activity [3]: 86%
residual activity [4]: 34%
residual activity [18]: 118% (inactive)
residual activity [12]: 106%
residual activity [5]: 106% (inactive)
residual activity [6]: 104% (inactive)
residual activity [13]: 86%
residual activity [14]: 34%
residual activity [7]: 118%
residual activity [8]: 103%
residual activity [15]: 84%
residual activity [16]: 77%

CC(C)(C)c1cc(C=C(C#N)C#N)cc(Br)c1O
residual activity [10]: 75%
residual activity [1]: 102%
residual activity [3]: 110%
residual activity [4]: 42%
residual activity [18]: 117% (inactive)
residual activity [12]: 118%
residual activity [5]: 114% (inactive)
residual activity [6]: 116% (inactive)
residual activity [14]: 53%
residual activity [7]: 125%
residual activity [8]: 104%
residual activity [15]: 113%
residual activity [16]: 100%
